Source: PubChem BioAssay AID1347081 (National Center for Advancing Translational Sciences (NCATS), 2019)
Results filed as inconclusive are left out. Activity calls are given as the source filed them. The call rests on the fitted dose curve.

Assay: qHTS for Inhibitors of the Functional Ribonucleoprotein Complex (vRNP) of Lassa (LASV) Arenavirus: Viability assay - alamar blue signal for LASV Confirmatory Screen
Conditions: LASV vRNP counter-screen cells; series mostly up to 53.9 µM

Compound	Potency	activity change, negative = decreased viability
CC[C@@]1([C@@H]2O[C@@H]([C@H]3O[C@@](O)(CO)[C@H](C)C[C@H]3C)C[C@H]2C)CC[C@H]([C@]2(C)CC[C@]3(C[C@H](O)[C@@H](C)[C@@H]([C@@H](C)[C@@H](OC)[C@H](C)C(=O)O)O3)O2)O1	4.21 µM (active)	
O=C(Nc1ccc([N+](=O)[O-])cc1Cl)c1cc(Cl)ccc1O	2.17 µM (active)	
O=C1Cc2cc(CCN3CCN(c4nsc5ccccc45)CC3)c(Cl)cc2N1	inactive	
Fc1ccc(CNc2ncnc3ccc(F)cc23)cc1	15.3 µM (active)	
O=c1ccc2ccc(O)c(O)c2o1	inactive	
CN1C(C(=O)Nc2ccccn2)=C(O)c2ccccc2S1(=O)=O	inactive	
CCC(C)c1nccnc1OC (configuration not stated)	inactive	
Cc1ccc2c(c1)C1CN(C)CCC1N2 (configuration not stated)	inactive	
CC(O)C(O)[C@H]1CNc2nc(N)[nH]c(=O)c2N1 (some centres not stated)	inactive	
Oc1cc(Cl)ccc1Oc1ccc(Cl)cc1Cl	39.5 µM (active)	
Cc1cccc(-c2[nH]c(C(C)(C)C)nc2-c2ccc3c(c2)OCO3)n1	4.85 µM (active)	
CC[C@@H](C(=O)O)[C@@H]1O[C@@H]([C@@H](C)[C@H](O)[C@H](C)C(=O)[C@H](CC)[C@H]2O[C@]3(C=C[C@@H](O)[C@]4(CC[C@@](C)([C@H]5CC[C@](O)(CC)[C@H](C)O5)O4)O3)[C@H](C)C[C@@H]2C)[C@@H](C)C[C@@H]1C	1.57 µM (active)	
CN(C)c1ccc(O)c2c1C[C@H]1C[C@H]3[C@H](N(C)C)C(=O)C(C(N)=O)=C(O)[C@@]3(O)C(=O)C1=C2O	inactive	
CC(=O)OCC(=O)[C@@]12N=C(C)O[C@H]1C[C@H]1[C@@H]3CCC4=CC(=O)C=C[C@]4(C)[C@@H]3[C@@H](O)C[C@@]12C	inactive	
Cc1cnc(NC(=O)C2=C(O)c3ccccc3S(=O)(=O)N2C)s1	inactive	
CO/C=C(/C(=O)OC)c1ccccc1Oc1cc(Oc2ccccc2C#N)ncn1	31.4 µM (active)	
CCCCCC[C@H]1C(=O)O[C@H](C)[C@H](NC(=O)c2cccc(NC=O)c2O)C(=O)O[C@@H](C)[C@@H]1OC(=O)CC(C)C	0.0544 µM (active)	
CC(C)=CCC/C(C)=C/CC/C(C)=C/CC[C@]1(C)CCc2c(C)c(O)c(C)c(C)c2O1		6.56% [at 6 µM] (inactive)
CNCCCC1c2ccccc2C=Cc2ccccc21	24.3 µM (active)	
COc1cc2c(cc1OC)CC(=O)N(CCCN(C)C[C@H]1Cc3cc(OC)c(OC)cc31)CC2	inactive	
CCC1OC2(C)C(O)C(/C=C/C=C/C=C/c3oc(=O)cc(OC)c3C)OC1(C)C2OC(C)=O (configuration not stated)	0.109 µM (active)	
CCCCC/C(C=O)=C\c1ccccc1	inactive	
CC1OC(=O)[C@@H](C(C)C)NC(=O)C(C(C)C)OC(=O)[C@H](C(C)C)NC(=O)C(C)OC(=O)[C@@H](C(C)C)NC(=O)C(C(C)C)OC(=O)[C@H](C(C)C)NC(=O)C(C)OC(=O)[C@@H](C(C)C)NC(=O)C(C(C)C)OC(=O)[C@H](C(C)C)NC1=O (some centres not stated)	1.22 µM (active)	
CCC[C@H](N[C@@H](C)C(=O)N1[C@@H]2CCCC[C@H]2C[C@H]1C(=O)O)C(=O)OCC	inactive	

Compound	Potency	activity change, negative = decreased viability
CCCCC[C@H](O)/C=C/C=C/C/C=C\CCCC(=O)O		20.4% [at 0.666 µM] (inactive)
COc1ccc(Cc2nccc3cc(OC)c(OC)cc23)cc1OC	13.7 µM (active)	
Cc1cc2c(C(C)C)c(O)c(O)c(C=O)c2c(O)c1-c1c(C)cc2c(C(C)C)c(O)c(O)c(C=O)c2c1O	21.7 µM (active)	
C=C(C)[C@H]1Cc2c(ccc3c2O[C@@H]2COc4cc(OC)c(OC)cc4[C@@H]2C3=O)O1	0.193 µM (active)	
Clc1nccc2c1ccc1ccccc12	inactive	
O=c1[nH]c2ccccc2n1C1CCN(CCCC(c2ccc(F)cc2)c2ccc(F)cc2)CC1	inactive	
CCN(CC)C(=O)N[C@@H]1C=C2c3cccc4[nH]cc(c34)C[C@@H]2N(C)C1	inactive	
CC1=C(C)C(=O)C(CCCCC#CCCCC#CCO)=C(C)C1=O	24.3 µM (active)	
Cn1cc(-c2ccncc2)c(-c2ccc(OCc3ccc4ccccc4n3)cc2)n1	21.7 µM (active)	
S=C(NCc1ccc2c(c1)OCO2)N1CCN(c2ncnc3c2oc2ccccc23)CC1	8.85 µM (active)	
CCc1cncnc1N1CCN(Cc2nc3ccc(C(F)(F)F)cc3[nH]2)CC1	12.5 µM (active)	
CCn1c(-c2nonc2N)nc2cnc(Oc3cccc(NC(=O)c4ccc(OCCN5CCOCC5)cc4)c3)cc21	8.63 µM (active)	
CC12C(=O)OC(=O)C1(C)C1CCC2O1 (configuration not stated)	3.85 µM (active)	
Nc1ccc([N+](=O)[O-])cc1O	39.5 µM (active)	
CCOC(=O)OCC/C(SC(=O)OCC)=C(\C)N(C=O)Cc1cnc(C)nc1N	inactive	
CC(O)(P(=O)(O)O)P(=O)(O)O	inactive	
COC(=O)c1nc(Cl)c(Cl)nc1N	1.93 µM (active)	
O=C(Nc1ccccc1)Nc1ccc(-c2ccc(C(=O)[C@H]3CCC[C@H]3C(=O)O)cc2)cc1	inactive	
O=C1c2ccccc2-n2c1nc1ccccc1c2=O	3.85 µM (active)	
C=C(C)C1Cc2c(ccc3c2OC2COc4cc(OC)c(OC)cc4C2C3=O)O1 (configuration not stated)	0.0968 µM (active)	
Cc1ncc([N+](=O)[O-])n1CC(C)O (configuration not stated)	inactive	
CCCCCN=C(N)N/N=C/c1c[nH]c2ccc(OC)cc12	8.63 µM (active)	
CCC(c1ccc(O)cc1)C(CC)c1ccc(O)cc1 (configuration not stated)	inactive	
